Data on 12 molecules can be found in PubChem BioAssay (NCATS).

Records with an inconclusive call do not appear. Activity calls are given as the source filed them. Calls follow the shape of the dose curve; as a rule, active = well fitted activation curve with a large enough effect; inconclusive = small, poorly fitted or top-dose-only effect; inactive = flat fitted curve, though single readings scatter.

The test is described as follows: Primary redox qHTS assay for identification of artifact compounds. (AID 1845223). The following applies: Amplex Red/HRP redox cycling with DTT, fluorescence; series mostly up to 53.8 µM. The source says: PI: Alexander Tropsha Ph.D.
UNC Eshelman School of Pharmacy
University of North Carolina, Chapel Hill, North Carolina
Hits from high-throughput screening (HTS) of chemical libraries are often false positives due to their interference with the assay detection technology. In response to this problem, we generated the largest publicly available library of chemical liabilities and developed a free webtool to predict HTS artifacts, both of which are described herein. More specifically, we generated, curated, and integrated HTS datasets for thiol reactivity, redox activity, and luciferase (firefly and nano) activity. Using these curated datasets, we developed and validated several Quantitative Structure-Interference Relationship (QSIR) models to predict nuisance behavior. […] These models were employed for virtual profiling of the National Center for Advancing Translational Science's (NCATS) in-house library, and 256 compounds for each assay were selected for the experimental validation of nuisance behavior. The BA for these external predictions ranged from 58 to 78% for compounds within the applicability domains of the models. […] The models developed in this study, along with aggregation models previously developed by our group (SCAM Detective) were implemented in "Liability Predictor," an online tool which may be used as part of chemical library design or for triaging HTS hits. Both the models and the curated datasets are publicly available at https://liability.mml.unc.edu/.
SEQUENCE No. (e.g., 1, 2, 3, etc.); […] (e.g., Cells, Incubation, Reagent, etc.); VALUE; DESCRIPTION.
1; Reagent; 3 uL; Amplex Red and HRP mixture.
2; Compounds and control; 16 nL; Kalypsis pin tool (Wako USA) equipped with a 1536-well pin head. […]
6; Detection; Fluorescence, ViewLux microplate reader, 525 nm excitation, 598 nm emission.
NOTES (numbers refer to Sequence numbers above)
1. 3 uL of a mixture containing Amplex Red (25 uM final concentration) and horseradish peroxidase (HRP; 250 mU/mL final concentration) in assay buffer (HBSS) was dispensed into all wells of a 1536-well assay plate (solid-bottom black plate; Greiner Bio One, Monroe, NC).
2. A Wako Pin-tool (Wako Automation, Richmond, VA) was used to transfer 16 nL of compounds (consisting of 7-plates in qHTS format, final concentration range 18.3 nM to 114 uM) or control DA3003 (final concentration range 1.22 nM to 40 uM).
3. 15 min. incubation at room temperature protected from light.
4. 1 uL of DTT (prepared fresh; final concentration 250 uM) was dispensed for a final assay volume of 4 uL.
5. Plates were centrifuged (121xg, 15 seconds) and incubated for 30 minutes at room temperature protected from light.
6. Samples were read for fluorescence (Ex/Em = 525(20)/598(25) nm) on a ViewLux CCD imager (PerkinElmer). Data were normalized to DMSO (0% activity) and DA3003 (10 uM final concentration; 100% activity) and the resulting percent inhibition data were fitted to a 4-parameter Hill equation using NCATS in-house software.
Background: qHTS replaces the single test concentration by a dilution series.
Take `O=C(N[C@@H]1N=C(c2ccccc2F)c2cccc3c2N(CC3)C1=O)c1cc2ccccc2[nH]1`: the result was inactive. As for `CCOC(=O)c1cncn1C(C)c1ccccc1` (configuration not stated), the result was inactive. `Cc1nnc2n1-c1sc(CCc3ccc(CC(C)C)cc3)cc1C(c1ccccc1Cl)=NC2C` (configuration not stated): the outcome was inactive. For `CCOC(=O)NC(C)(C)Cc1ccc(Cl)cc1`, the molecule was classed as inactive. The entry for `CCOC(=O)c1ncn2c1CN(C)C(=O)c1c(I)cccc1-2` is “inactive”. Regarding `CCCCC1C(=O)NC(=O)N(C2CCCCC2)C1=O` (configuration not stated), the result was inactive. For `CCCOC(=O)Cc1ccc(OCC(=O)N(CC)CC)c(OC)c1` the value was “inactive”. The entry for `C[C@]12CC[C@H](O)CC1=CC[C@@H]1[C@@H]2CC[C@]2(C)C(=O)CC[C@@H]12` is “inactive”. With `CC[C@H]1C[C@H]2[C@@H]3CCC4=CC(=O)CC[C@@H]4[C@H]3CC[C@]2(C)[C@H]1O`, the call was inactive.

Regarding `O=C(O)CCCCCCNC1c2ccccc2CCc2ccccc21`, the result was inactive. On to `O=C(N[C@H]1N=C(c2ccccc2F)c2cccc3c2N(CC3)C1=O)c1cc2ccccc2[nH]1`, for which the outcome was inactive.

In the case of `CCCC[N+]1(C)[C@@H]2CC(OC(=O)[C@H](CO)c3ccccc3)C[C@H]1[C@@H]1O[C@@H]12` (some centres not stated), the molecule was called inactive.
